In PubChem BioAssay (NCATS):
Results filed as inconclusive are left out. A call without a number means that no potency is given here. A number with no mark means an inactive call. Activity calls are given as the source filed them. Calls come from the whole dose curve; as a rule, active = well fitted inhibition curve with a large enough effect; inconclusive = small, poorly fitted or top-dose-only effect; inactive = flat fitted curve, though single readings scatter.

What was measured:
[1] = target: Glutathione peroxidase 1 (Homo sapiens) (UniProt P07203); test: Primary qHTS Assay for Inhibitors of Recombinant Selenoprotein Glutathione Peroxidase 1 (GPX1) (AID 1845191)
Outline: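 GPX1 10 nM, GR 100 nM, GSH 1 mM, NADPH 0.5 mM, CHP 0.5 mM (final). 30-min cpd preincubation, RT. Ex340/Em450 read t=0, t=15 min.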

[2] = target: Phospholipid hydroperoxide glutathione peroxidase GPX4 (Homo sapiens) (UniProt P36969); test: Primary qHTS Assay for Inhibitors of Recombinant Selenoprotein Glutathione Peroxidase 4 (GPX4) (AID 1845192)
Outline: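 qHTS, GR-coupled: GPX4 200 nM + cpd 30 min RT → GSH 1 mM, NADPH 0.5 mM, GR 100 nM → CHP 0.5 mM start; fluor 340/450 at t0 and t15 min; no-enzyme wells as control.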
Note: nearly all actives have a fitted effect of over 65% in size.
Potency is the fitted concentration of half-maximal effect.

Glutathione peroxidase 1 (Homo sapiens), sequence (P07203 whole entry, looked up): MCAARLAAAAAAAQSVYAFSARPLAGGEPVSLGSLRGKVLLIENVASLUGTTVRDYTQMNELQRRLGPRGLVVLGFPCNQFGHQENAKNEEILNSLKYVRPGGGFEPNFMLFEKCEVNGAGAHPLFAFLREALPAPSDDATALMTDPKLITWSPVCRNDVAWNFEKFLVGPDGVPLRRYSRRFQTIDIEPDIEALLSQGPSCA
Phospholipid hydroperoxide glutathione peroxidase GPX4 (Homo sapiens), sequence (P36969 whole entry, looked up): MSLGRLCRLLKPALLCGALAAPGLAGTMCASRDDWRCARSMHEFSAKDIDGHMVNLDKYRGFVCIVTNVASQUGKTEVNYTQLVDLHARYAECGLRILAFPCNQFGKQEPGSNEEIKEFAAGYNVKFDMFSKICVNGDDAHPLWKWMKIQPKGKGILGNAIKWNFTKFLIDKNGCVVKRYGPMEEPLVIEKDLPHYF

## NC(CCCCCP(=O)(O)O)C(=O)O (centres undefined)
[1]
  Potency: inactive
[2]
  Potency: inactive

## CNc1ccc2oc(C[C@H]3O[C@@]4(CC[C@H]3C)O[C@H]([C@H](C)C(=O)c3ccc[nH]3)[C@H](C)C[C@H]4C)nc2c1C(=O)O
[1]
  Potency: inactive
[2]
  Potency: inactive

## NNC(N)=O
[1]
  Potency: inactive
[2]
  Potency: inactive

## CC(Cc1ccc(OCC(=O)O)cc1)NCC(O)c1cccc(Cl)c1 (centres undefined)
[1]
  Potency: inactive
[2]
  Potency: inactive

## C[N+]1(C)CCCCC1COC(=O)C(O)(c1ccccc1)c1ccccc1 (centres undefined)
[1]
  Potency: inactive
[2]
  Potency: inactive

## NC(=O)COc1c(F)cc(SCCNS(=O)(=O)c2ccccc2)cc1F
[1]
  Potency: inactive
[2]
  Potency: inactive

## Oc1ccc2c3c1O[C@H]1c4oc5ccccc5c4C[C@@]4(O)C(C2)N(CC2CC2)CCC314 (some centres undefined)
[1]
  Potency: inactive
[2]
  Potency: inactive

## CC(N)c1cccc(Cl)c1Cl (centres undefined)
[1]
  Potency: inactive
[2]
  Potency: inactive

## CC(=O)O[C@H]1CC[C@H]2[C@@H]3CCC4=CC(=O)CCC4=C3C=C[C@]12C
[1]
  Potency: inactive
[2]
  Potency: 22.4 µM (active)

## CC(=O)OCC1=C(C(=O)O)N2C(=O)[C@@H](NC(=O)CCC[C@@H](N)C(=O)O)[C@H]2SC1
[1]
  Potency: inactive
[2]
  Potency: inactive

## CCCN(CCC)[C@H]1CCc2c(F)ccc(O)c2C1
[1]
  Potency: inactive
[2]
  Potency: inactive

## N#C/C(=C/c1ccc(O)c(O)c1)C(N)=S
[1]
  Potency: 14.3 µM (active)
[2]
  Potency: inactive

## C[C@@H]([C@H](O)c1ccccc1)N(C)C
[1]
  Potency: inactive
[2]
  Potency: inactive

## CC(C)(O)[C@@H]1C2OC(=O)[C@@H]1[C@]1(O)C[C@H]3O[C@]34C(=O)O[C@H]2[C@]14C (tested in a mixture with another compound)
[1]
  Potency: inactive
[2]
  Potency: inactive

## CC(C)(C)c1o[nH]c(=O)c1CC(N)C(=O)O (centres undefined)
[1]
  Potency: inactive
[2]
  Potency: inactive

## Oc1ccc2c3c1O[C@H]1c4[nH]c5ccccc5c4C[C@@]4(O)C(C2)N(CC2CC2)CCC314 (some centres undefined)
[1]
  Potency: inactive
[2]
  Potency: inactive

## CC(N)Cc1ccc(O)cc1 (centres undefined)
[1]
  Potency: inactive
[2]
  Potency: inactive

## CCNCC(O)c1cccc(O)c1 (centres undefined)
[1]
  Potency: inactive
[2]
  Potency: inactive

## CCC1(CC)C(=O)NC(=O)N(C)C1=O
[1]
  Potency: inactive
[2]
  Potency: inactive

## CCCN1CC[C@@H]2c3cc(O)ccc3CC[C@@H]21
[1]
  Potency: inactive
[2]
  Potency: inactive

## NCCc1c[nH]c2ccc(C(N)=O)cc12
[1]
  Potency: inactive
[2]
  Potency: inactive

## O=[N+]([O-])C(Br)(CO)CO
[1]
  Potency: inactive
[2]
  Potency: inactive

## ClC1C(Cl)C(Cl)C(Cl)C(Cl)C1Cl (centres undefined)
[1]
  Potency: inactive
[2]
  Potency: inactive

## O=c1ccc2[nH]cc(C3=CCNCC3)c2[nH]1
[1]
  Potency: inactive
[2]
  Potency: inactive

## CCCN(CCC)C1CCc2cccc(O)c2C1 (centres undefined)
[1]
  Potency: inactive
[2]
  Potency: inactive

## N#CCCN
[1]
  Potency: inactive
[2]
  Potency: inactive

## Nc1ccc(CCN2CCN(c3cccc(C(F)(F)F)c3)CC2)cc1
[1]
  Potency: inactive
[2]
  Potency: inactive
